# An excerpt weighted towards active compounds, which were near 7.5% of everything screened.
# HCMV antiviral – inhibitors of human cytomegalovirus; HFF cells, HCMV-luciferase reporter, 72 h; hits give low values; 4.5% of 410,000 active; activity change, negative = inhibition, % at 57.5 µM; in the data active = activity change below about -60%; inconclusive = no clear call, values can overlap the other calls; inactive = above about -39%
#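 Human foreskin fibroblasts infected with luciferase-reporter HCMV at MOI 1 PFU/cell, compounds at two doses. Luciferase measured 72 h post infection; normalized to buffer-only basal and Salinomycin (10uM) controls.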
# VACV Venus inh – vaccinia inhibition (Venus reporter). Vaccinia virus Venus reporter expression, fluorescence. Potency, µM (doses to about 36.5 µM), for inactives: at the top dose activity change, negative = inhibition, most hits filed as inhibitors. 0.46% of 330,000 active. AID 720580; calls by dose curve; tested in A549 cells; note: potency is the fitted concentration of half-maximal effect; nearly all actives have a fitted effect of over 30% in size
# Vaccinia mCherry – inhibitors of vaccinia virus infection (mCherry reporter signal). Potency, µM (titrated, usually from 36.5 µM), for the others: at the highest dose activity change, negative = inhibition, most hits filed as inhibitors. Vaccinia virus mCherry reporter infection, fluorescence. 0.63% of 310,000 active; calls by dose curve; tested in A549 cells; note: potency is the fitted concentration of half-maximal effect; nearly all actives have a fitted effect of over 35% in size
# FBPA Giardia inh – blocks Giardia fructose-bisphosphate aldolase activity. A8B2U2. purified Giardia FBPA. Potency, µM (doses to about 59.6 µM), without a hit: at the top dose activity, negative = inhibition, usual class: inhibitors. 0.71% of 290,000 active; note: potency is the fitted concentration of half-maximal effect; nearly all actives have a fitted effect of over 55% in size
# Target sequence (A8B2U2 whole entry, looked up): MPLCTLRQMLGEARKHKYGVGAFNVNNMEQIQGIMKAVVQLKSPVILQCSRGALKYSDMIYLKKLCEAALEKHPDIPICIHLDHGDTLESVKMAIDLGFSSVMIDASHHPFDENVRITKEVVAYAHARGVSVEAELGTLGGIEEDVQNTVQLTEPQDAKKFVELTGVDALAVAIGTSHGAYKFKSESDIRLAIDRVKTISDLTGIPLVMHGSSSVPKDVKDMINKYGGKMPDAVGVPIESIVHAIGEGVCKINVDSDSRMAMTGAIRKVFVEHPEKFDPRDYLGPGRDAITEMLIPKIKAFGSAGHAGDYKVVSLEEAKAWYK
#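 Giardia FBPA (40 nM reagent) was preincubated 10 min at RT with compound (up to 57.5 uM final), then substrate plus GAPDH/TPI/NAD/arsenate coupling system with diaphorase/resazurin was added; resorufin fluorescence (525/598 nm) was read after 20 min.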
# HCV inhibitor – blocks hepatitis C virus; Huh7.5.1 HCVcc-Cre infection, luciferase reporter, 44 h; Potency, µM (highest dose often 41.8 µM), for inactives: top-dose activity change, negative = inhibition, hits mostly inhibitors; 3.4% of 340,000 active; note: potency is the fitted concentration of half-maximal effect
#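 Cells (1,000/well) were plated 4 h before compound, then infected with HCVcc-Cre virus (~0.5 moi). After 44 h further culture, infection was read as luciferase luminescence following a 15 min substrate incubation at room temperature.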
# FMDV antiviral – foot and mouth disease virus antiviral activity; FMDV antiviral cell-based qHTS; Potency, µM (series often up to 57.9 µM), inactives show at the top dose activity change, negative = inhibition, hits mostly inhibitors; 1.2% of 410,000 active; AID 1159524; calls by dose curve; tested in HEK293T cells; note: read-out not given here; potency is the fitted concentration of half-maximal effect; nearly all actives have a fitted effect of over 45% in size
# Active calls of the source: *; i = inactive; ? = inconclusive; . = not tested or not shown; [ ] = remark or other dose. Unless noted, calls come from the whole dose curve; as a rule, active = well fitted curve in the direction sought with a large enough effect; inconclusive = small, poorly fitted or top-dose-only effect, or another doubt; inactive = no such curve, though single readings can be large; an effect the other way counts as inactive or inconclusive. % is set by controls: 0 for no effect and ±100 for the full control effect.
SMILES,HCMV antiviral,VACV Venus inh,Vaccinia mCherry,FBPA Giardia inh,HCV inhibitor,FMDV antiviral
Cc1cnn(C(=O)c2cc(-c3ccccc3)nc3ccccc23)c1,35.8,-7.8%,i,-25.2%,11.9%,21.8%
O=C(CNC(=O)c1ccccc1)N/N=C/c1cccs1,?,-6.5%,i,2.2%,13.5%,5.6%
COc1cc(SSc2cc(OC)cc([N+](=O)[O-])c2N)c(N)c([N+](=O)[O-])c1,-98.2*,.,.,?,-12.7%,?
CC1CCN(S(=O)(=O)c2ccc3c(c2)oc(=O)n3CC(=O)N2c3ccccc3CC2C)CC1 (stereo not given),41.8,-25.6%,?,0.4%,12.6µM*,0.0%
Cc1nn2c(=O)cc(COC(=O)c3ccc(NC(=O)COc4ccc(Cl)cc4)cc3)nc2s1,-84.3*,-22.9%,-4.3%,.,.,15.8µM*
Cc1ccc2nc3c(c(C(=O)O)c2c1)CCC3,7.0,-5.1%,i,-12.5%,3.6%,.
O=[N+]([O-])c1ccc(/C=N/N/C(=N/c2ccccn2)c2ccccn2)cc1,29.8,-2.3%,i,-0.8%,-17.7%,.
O=C(CCS(=O)(=O)c1ccc(Br)cc1)Nc1ccc(F)cc1F,-10.9,-7.6%,-5.5%,.,.,2.1%
CC(C)(C)c1ccc(C(=O)Nc2ccccc2NC(=O)c2ccco2)cc1,-20.0,?,.,?,12.6µM*,-18.5%
FC(F)(F)c1cc(CCN2CCNC[C@@H]2CC2CCCCC2)cc(C(F)(F)F)c1,-98.5*,?,?,.,?,0.0%
CCN1CCN(c2ccc(S(=O)(=O)N3CCCCC3)cc2NC(=O)/C=C/c2ccc(OC)c(OC)c2)CC1,-4.3,-22.5%,-10.2%,.,2.1%,-15.4%
CC(C)(C)c1ccc(-c2nc(-c3ccncc3)no2)cc1,-70.2*,-11.5%,-24.6%,-1.9%,-21.4%,?
COc1ccc(C(=O)Nn2c(SCC(=O)NCc3ccccc3)nc3ccccc3c2=O)cc1,?,.,.,13.2%,-3.0%,?
CCN(c1ccc(C(O)(C(=O)OC)C(F)(F)F)cc1)S(=O)(=O)c1ccccc1 (stereo not given),?,-22.4%,-0.1%,0.7%,15.5%,8.7%
O=C(N/N=C/c1ccccn1)c1cc(C2CC2)nc2ccccc12,.,-15.4%,-23.7%,8.3%,-10.6%,-8.3%
Cc1cccc(NC(=O)c2cc(-c3cc(C)cc(C)c3O)n[nH]2)c1,?,.,.,13.2%,11.2µM*,-9.6%
CS(=O)(=O)c1ccc(Cl)c(NC(=O)CNC(=O)c2ccc3c(c2)OCO3)c1,-61.3*,-4.0%,i,.,6.7%,9.0%
Cc1ccc(S(=O)(=O)N2CCN(C)CC2)cc1[N+](=O)[O-],76.2,.,.,2.2%,10.2%,-2.7%
CCn1c(C)nc2cc(-c3nc4n(n3)Cc3ccccc3-4)ccc21,.,?,.,-9.0%,-25.1%,0.794µM*
CC(=O)Nc1cccc(OCc2ccc(S(=O)(=O)Cc3ccccc3)cc2)c1,43.3,-14.9%,-4.3%,3.8%,?,-14.3%
COc1cccc(-c2ccc(NC(=O)C3CCCN(CCCn4cccn4)C3)cc2)c1 (stereo not given),-28.6,-24.2%,?,.,?,35.5µM*
CCOC(=O)C1(CCCc2ccccc2)CCN(Cc2cn(CC)nc2C)CC1,?,-21.9%,-2.0%,-0.7%,11.2µM*,?
O=c1c(CCc2ccccc2)nc2cnc(Oc3ccccc3)nc2n1C1CC1,.,.,.,4.5%,.,20.3%
Cc1ccc(C)c(N2CCN(C(=O)CN3CCSc4ccccc43)CC2)c1,13.8,-1.9%,-10.4%,.,.,0.0%
C[C@H]1CN([C@@H](C)CO)C(=O)CCCn2nncc2CO[C@@H]1CN(C)Cc1ccncc1,-10.8,-14.5%,-11.8%,.,.,-1.9%
SMILES,HCMV antiviral,VACV Venus inh,Vaccinia mCherry,FBPA Giardia inh,HCV inhibitor,FMDV antiviral
CCCCCCCCOC(=O)c1c(CSC(=N)N)n(C)c2cc(Br)c(OC(C)=O)cc12,-91.7*,.,.,2.2%,11.2µM*,?
Cc1ccc2[nH]c3c(c2c1)CCCC3=O,145.4,-25.3%,-7.1%,?,10µM*,33.4%
COC(=O)c1c(NC(=O)CCC(=O)O)sc2c1CCCCC2,?,-15.9%,-7.0%,23.0%,1.1%,0.0%
O=C(COc1ccc(C(=S)N2CCCC2)cc1)Nc1ccc(F)cc1,?,-21.7%,-28.2%,-7.6%,-26.3%,-5.7%
O=S(=O)(c1cc(O)ccc1O)c1cccc2c(S(=O)(=O)c3cc(O)ccc3O)cccc12,-21.7,3.1%,-5.1%,.,10µM*,13.2%
CC1CCCN(S(=O)(=O)c2ccc(C(=O)Nc3nnc(-c4ccccc4Cl)o3)cc2)C1 (stereo not given),-98.2*,-6.0%,0.3%,?,-8.8%,-12.9%
CCOC(=O)N1CCN(S(=O)(=O)c2ccc(C(=O)N(CCCN(C)C)c3nc4ccc(CC)cc4s3)cc2)CC1,-62.1*,-25.5%,-28.7%,-9.6%,?,-7.3%
NC(=O)COC(=O)c1cccnc1Nc1ccccc1F,-70.7*,-9.1%,-24.3%,-2.2%,4.5%,14.3%
CC1=C(C(=O)Nc2ccc(Cl)cc2)C(c2ccc(C(F)(F)F)cc2)n2nnnc2N1 (stereo not given),-10.4,-11.6%,-6.0%,.,.,?
Cc1noc2ncnc(Sc3ccccc3Cl)c12,-78.8*,-23.5%,?,0.2%,?,39.8µM*
COc1ccc2c(c1)-c1nc(-n3ncc(C(=O)NCc4cccc(C)n4)c3C3CC3)ncc1CC2,.,-3.2%,-3.3%,.,.,-17.2%
C[C@]12CCC3C(CC[C@H]4CCCC[C@]34C)C1CC[C@@]2(O)CNCCO (stereo not given in full),-1.0,-10.2%,-15.4%,1.7%,10µM*,-17.2%
COc1ccc(-c2ccc3c(c2)COCC(=O)N3CCN2CCOCC2)cc1,-16.5,.,.,.,.,.
COC(=O)c1cc(OC)c(OC)cc1NC(=O)c1csc(C)c1,-67.3*,-11.1%,-13.9%,.,-12.9%,-19.0%
CCN(Cc1ccncc1)Cc1ccc2c(c1)CN(C(=O)c1ccc(OC)cc1)CCO2,.,2.4%,-10.7%,.,.,-13.0%
CC(C)(C)c1cc(CP(=O)(c2ccccc2)c2ccccc2)cc(C(C)(C)C)c1O,-14.0,.,.,10.5%,15.8µM*,?
NC1=NC(=Nc2cccc(S(N)(=O)=O)c2)c2ccccc21,-13.7,.,.,-4.6%,1.5%,-4.3%
CCOc1ccc(Cl)cc1CSc1ncn[nH]1,-67.7*,-21.5%,-1.5%,-17.7%,?,-24.9%
COC(=O)[C@@H]1C[C@H](OC(C)=O)C(=O)[C@H]2[C@@]1(C)CC[C@H]1C(=O)O[C@H](c3ccoc3)C[C@]21C,.,.,.,10.3%,.,.
O=S(=O)(c1ccc(F)c(F)c1F)N1CCN(c2ncnc3sccc23)CC1,-79.4*,?,?,.,?,?
CC(C)CCNC(=O)Cn1c2c(c(-c3ccccc3Cl)cc1=O)CCC2,-79.8*,-23.6%,-4.4%,-6.9%,-23.6%,-21.5%
COc1cc2c(cc1NC(=O)/C=C/c1cc(OC)c(OC)c(OC)c1)oc1ccccc12,5.1,-27.2%,-24.2%,-0.3%,8.91µM*,?
Cc1cc(C)c(NC(=O)CS(=O)CC(=O)NCCN2CCCCCC2)c(C)c1 (stereo not given),7.3,-5.8%,-14.0%,-10.1%,2.8%,34.7%
CCN1CCN(c2cc(C)c3cc(NC(=S)NCCCN4CCc5ccccc5C4)ccc3n2)CC1,?,-29.6%,?,-27.2%,8.91µM*,1.0%
CC(=NNC(=S)N1CCCC1)c1ccccn1,-98.9*,?,?,.,.,13.7%

# High-throughput results as filed in PubChem BioAssay.
